CHX counter = affects cycloheximide protein synthesis inhibition readout, counter-screen | cell reporter, cycloheximide protein synthesis inhibition counterscreen | max response, % | 300,000 compounds, 12% hits; in the data active = max response mostly above about 13%, no sharp cut-off; inactive = mostly below about 14%; also: read at 38.3 µM for the half of the compounds with a filed dose; 0% is about no effect
NS1 inh = influenza NS1 inhibition; Potency, µM (doses to about 46.1 µM), for inactives: at the highest dose activity, positive = more growth; 270,000 compounds, 0.4% hits; AID 2326; calls by dose curve; also: potency is read from the fitted curve at half-maximal effect; actives are rising curves; nearly all actives have a fitted effect of over 50% in size
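In this qHTS, NS1 from influenza A is expressed in budding yeast, where it slows growth. Cells are switched from glucose to 2% galactose medium (pH 6.0, -URA), treated with compound, and growth recovery is read at OD600.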
Pf growth 96h = P. falciparum growth inhibition at 96 hour, primary screen for plastid delayed-death inhibitors; P. falciparum luciferase reporter growth, 96 h; Potency, µM (titrated, usually from 28.7 µM), for inactives: at the top dose activity change, negative = inhibition, usual class: inhibitors; 320,000 compounds, 6.9% hits; also: potency is read from the fitted curve at half-maximal effect; % is scaled to controls: 0 for no effect and ±100 for the full control effect
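Two parasite generations (96 h, 37 C, 5% CO2) of compound exposure in infected erythrocytes (0.05% parasitemia, 2% hematocrit). Luciferase-reporter P. falciparum; decreased luminescence indicates inhibited growth, aimed at apicoplast-acting delayed death.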
Pf growth 48h = P. falciparum growth inhibition at 48 hours (one generation); P. falciparum luciferase growth in erythrocytes, 48 h; Potency, µM (top dose mostly 28.7 µM), inactives show top-dose activity change, negative = inhibition, most hits filed as inhibitors; 310,000 compounds, 5.9% hits; AID 504832; also: potency is read from the fitted curve at half-maximal effect; % is scaled to controls: 0 for no effect and ±100 for the full control effect
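Luminescence readout; reporter = integrated firefly luciferase in P. falciparum. RBC culture at 2% hematocrit, 0.1% parasitemia final, 37 C/5% CO2; decreased signal taken as growth inhibition.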
Shiga inhibitor = blocks Shiga toxin action in Vero cells; Vero cells, Shiga toxin protein synthesis inhibition reporter; inhibition, % at 38.7 µM; 290,000 compounds, 9.2% hits; in the data active = inhibition mostly above about 28%, no sharp cut-off; inactive = mostly below about 43%; also: 0% is about no effect
* marks the source's active call; other numbers are inactive results; [ ] = remark or other dose. This is a sample that favours compounds with a hit; in the whole collection about 21% have one here. Unless noted, calls follow the shape of the dose curve; as a rule, active = well fitted inhibition curve with a large enough effect; inconclusive = small, poorly fitted or top-dose-only effect, or another doubt; inactive = no such curve, though single readings can be large or run the other way.

For CCC1Cc2cc(O)ccc2C2=C1c1ccc(O)cc1CC2CC (stereo unspecified) the results were CHX counter -8.2 and Shiga inhibitor -9.5.
COc1ccc2c(c1)SCC(=O)N2C was read as CHX counter -3.2, NS1 inh 18.6%, Pf growth 96h -4.6%, Pf growth 48h 1.1% and Shiga inhibitor 51.0.
O=C(CNC(=O)c1ccc(Cl)cc1)OCn1nnc2ccccc2c1=O was read as Pf growth 96h -8.4% and Pf growth 48h -0.4%.
CCOc1ccc(C(=O)C(CN2CCOCC2)c2ccccc2)cc1 (stereo unspecified) was read as CHX counter -2.7, NS1 inh -62.5%, Pf growth 96h inconclusive, Pf growth 48h inconclusive and Shiga inhibitor 15.1.
For COc1ccc(-c2nn(-c3ccccc3)cc2/C=N/NC(=O)c2ccc(Br)o2)cc1 the results were CHX counter 2.6, NS1 inh -7.1%, Pf growth 96h inconclusive, Pf growth 48h inconclusive and Shiga inhibitor -3.4.
COc1ccc(-c2c(C)oc3c(CN4CCCCC4C)c(O)ccc3c2=O)cc1OC (stereo unspecified) was read as CHX counter -3.4, NS1 inh -6.1%, Pf growth 96h 11.7µM*, Pf growth 48h inconclusive and Shiga inhibitor -1.6.
`O=C(/C=C\Nc1ccccn1)c1ccc(Cl)cc1` gave CHX counter 32.5*, NS1 inh -10.8%, Pf growth 96h -27.7%, Pf growth 48h 170.3% and Shiga inhibitor 75.3*.
Screening CCN(c1ccc(OC)cc1)S(=O)(=O)c1nnc(NC(=O)c2ccc(C)cc2)s1 returned CHX counter 1.3, NS1 inh -2.9%, Pf growth 96h inconclusive, Pf growth 48h 14.8% and Shiga inhibitor 5.7.
Screening COc1ccc(-c2csc(NC(=O)c3cc(=O)c4ccccc4o3)n2)cc1OC returned CHX counter 15.1, Pf growth 96h 29.3%, Pf growth 48h 1.4% and Shiga inhibitor -0.5.
For CS(=O)(=O)c1cccc(-c2nnc(NC(=O)c3ccc(S(=O)(=O)N4CCCC4)cc3)o2)c1 the results were Pf growth 96h 13.1µM* and Pf growth 48h inconclusive.
`COc1ccc(NC(=O)CSCC(=O)Nc2ccc(C)c(S(=O)(=O)N3CCCCCC3)c2)cc1` gave Pf growth 96h inconclusive and Pf growth 48h 3.0%.
`CCOC(=O)c1c(-n2c(C)cc(C=C3C(=O)NC(=S)NC3=O)c2C)sc2c1CCCC2` gave CHX counter 7.3, NS1 inh -18.7%, Pf growth 96h 11.7µM*, Pf growth 48h 11.7µM* and Shiga inhibitor -1.0.
CC(=O)Nc1ccc(OCC(O)CN2CCN(c3cccc(Cl)c3)CC2)cc1 (stereo unspecified) was read as CHX counter 8.7, NS1 inh -13.0%, Pf growth 96h 10.4µM*, Pf growth 48h inconclusive and Shiga inhibitor -5.1.
OC[C@H]1OC(O)(CN2CCOCC2)[C@H](O)[C@@H]1O (stereo partly specified) was read as CHX counter -0.9 and Shiga inhibitor -8.8.
O=C(N/N=C/c1ccc([N+](=O)[O-])o1)c1ccc(O)cc1 was read as CHX counter 16.1, NS1 inh -1.4%, Pf growth 96h 1.04µM*, Pf growth 48h 1.65µM* and Shiga inhibitor 75.8.
Screening COCCn1c(=NC(=O)CSCC(=O)N2CCOCC2)sc2ccccc21 returned CHX counter -2.2, NS1 inh 5.0%, Pf growth 96h -10.7%, Pf growth 48h -1.8% and Shiga inhibitor -9.2.
`Cc1ccc(Oc2cnc3ccccc3n2)cc1` gave CHX counter 58.2*, NS1 inh 1.1%, Pf growth 96h 121.9%, Pf growth 48h 72.3% and Shiga inhibitor 102.8*.
For COc1ccc(CN2CCN(S(=O)(=O)c3ccc(NC(C)=O)cc3)CC2)c(OC)c1OC the results were CHX counter 5.5, NS1 inh 5.2%, Pf growth 96h 13.1µM*, Pf growth 48h inconclusive and Shiga inhibitor -6.4.
Screening COc1ccc2nc(/C=N/NC(=O)CCNC(=O)OC(C)(C)C)ccc2c1 returned CHX counter 35.3*, NS1 inh -9.4%, Pf growth 96h -3.9%, Pf growth 48h inconclusive and Shiga inhibitor 62.1*.
Screening CCCCn1c(=O)[nH]c(=O)c2c1nc(-c1ccccc1OC(F)F)n2C returned CHX counter -2.3, NS1 inh -0.7%, Pf growth 96h -16.9%, Pf growth 48h -14.1% and Shiga inhibitor -11.0.
Screening CCCCCc1cc(O)c2c(c1)OC(C)(C)C1CC=C(C)CC21 (stereo unspecified) returned Pf growth 96h 3.01µM* and Pf growth 48h 2.39µM*.
CCOc1cc(CNc2ccc(S(N)(=O)=O)cc2)cc(Cl)c1OC was read as CHX counter -1.6, NS1 inh -2.5%, Pf growth 96h -3.0%, Pf growth 48h 3.2% and Shiga inhibitor 4.0.
Cc1cccc(C(=O)OCC(=O)N(C)C(c2ccccc2)c2ccccc2)c1[N+](=O)[O-] was read as Pf growth 96h inconclusive and Pf growth 48h -18.7%.
`CCOc1cc(/C=N/n2cnnc2)ccc1OC(=O)c1cccc([N+](=O)[O-])c1` gave CHX counter -3.0, NS1 inh 9.0%, Pf growth 96h 3.29µM*, Pf growth 48h 21.8% and Shiga inhibitor -19.7.
For Cn1cccc1/C=C1\SC(=O)N(c2ccccc2)C1=O the results were CHX counter 52.2*, NS1 inh 2.1%, Pf growth 96h 65.6%, Pf growth 48h 104.2% and Shiga inhibitor 63.2*.
CC1CCCN(C(=O)CSc2nc3ncccc3[nH]2)C1 (stereo unspecified) was read as CHX counter 14.9*, NS1 inh 2.6%, Pf growth 96h -1.0%, Pf growth 48h 14.5% and Shiga inhibitor 33.1*.
For CC(=N\O)/C(CN(C)C)=N/O the results were CHX counter 8.1, NS1 inh inconclusive, Pf growth 96h 10.4µM*, Pf growth 48h 19.7% and Shiga inhibitor -5.0.
For O=C(COC(=O)c1ccccc1)Nc1ccccc1N1CCOCC1 the results were CHX counter -4.0, NS1 inh -6.1%, Pf growth 96h -40.6%, Pf growth 48h 12.6% and Shiga inhibitor 1.4.
Screening Cc1ccc(Nc2ncnc3c2oc2ccccc23)cc1 returned CHX counter 45.0*, NS1 inh -62.7%, Pf growth 96h 32.8% and Shiga inhibitor 100.2.
Cc1ccc(O)c(Nc2nc(-c3ccccc3)nc3ccccc23)c1 was read as CHX counter -2.6, NS1 inh -2.4%, Pf growth 96h -15.0% and Pf growth 48h inconclusive.
Screening CCOC(=O)c1c(NC(=O)c2cc(C)on2)c2cc([N+](=O)[O-])ccc2n1C returned CHX counter -3.1, NS1 inh 1.4%, Pf growth 96h 12.5%, Pf growth 48h 33.8% and Shiga inhibitor -5.9.
For COc1ccc(Cc2nc3ccccc3[nH]c2=O)cc1 the results were CHX counter -0.5, NS1 inh -9.0%, Pf growth 96h 0.3%, Pf growth 48h -20.7% and Shiga inhibitor 4.7.
For CC1(C)C2CC=C(/C=N/NC(=O)c3ccccc3Br)C1C2 (stereo unspecified) the results were CHX counter -4.7, NS1 inh 6.2%, Pf growth 96h inconclusive, Pf growth 48h -20.9% and Shiga inhibitor -8.6.
